Results from PubChem BioAssay AID778 (Sanford-Burnham Center for Chemical Genomics, 2007).
Hit rate of the full screen: of about 96,000 compounds, about 20,000 (21%) were called active.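 Rule for the calls: active = CYP2C19 inhibition above a set limit at 5 µM in the primary screen (cut at about 50% in these data); inactive = the rest.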 Not all results are given here.

The compounds below were run against Cytochrome P450 2C19 (Homo sapiens) (UniProt P33261) (assay: blockers of cytochrome P450 2C19 activity – biochemical, luminescence, ADME assay, primary screen (AID 778;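 note: plate controls were negative control wells for no effect and 2.5 mM tranylcypromine positive control for full effect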)). Conditions: CYP2C19 Supersomes, luciferin-H EGE luminescence, 30 min; at 5 µM; hits give high values.
Chain of Cytochrome P450 2C19 (Homo sapiens) (P33261 whole entry, looked up): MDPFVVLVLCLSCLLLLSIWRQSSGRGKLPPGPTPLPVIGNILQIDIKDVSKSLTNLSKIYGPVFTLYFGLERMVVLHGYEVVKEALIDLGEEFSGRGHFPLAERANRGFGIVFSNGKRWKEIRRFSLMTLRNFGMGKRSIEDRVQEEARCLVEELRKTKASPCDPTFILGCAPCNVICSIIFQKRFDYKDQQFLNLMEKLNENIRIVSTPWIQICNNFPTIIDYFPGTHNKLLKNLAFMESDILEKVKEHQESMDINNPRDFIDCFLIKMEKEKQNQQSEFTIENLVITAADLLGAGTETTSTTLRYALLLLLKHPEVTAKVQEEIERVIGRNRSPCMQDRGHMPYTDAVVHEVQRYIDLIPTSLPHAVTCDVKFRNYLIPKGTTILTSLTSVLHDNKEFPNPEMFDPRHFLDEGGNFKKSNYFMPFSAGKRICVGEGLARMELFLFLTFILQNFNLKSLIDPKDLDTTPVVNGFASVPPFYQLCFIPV

inhibition, inactive:
Cc1cc(N/C=C\C(=O)c2ccc(Cl)c(Cl)c2)no1 40.4%
CC(C)c1ccc(NC(=O)CCN2C(=O)c3ccc([N+](=O)[O-])cc3C2=O)cc1 8.5%
CC1CCN(c2nc3c(c(=O)[nH]c(=O)n3C)n2CCCc2ccccc2)CC1 18.4%
Nc1nonc1-c1nc2ccccc2n1Cc1ccc(F)cc1 44.1%
Cc1cccc(-n2ncc(C#N)c2-n2cccc2)c1 21.9%
COc1ccc2nc(N3CCCC(O)C3)c(C#N)cc2c1 (configuration not stated) 42.8%
Cc1cc(C)c2c(-n3cccc3)c(C(=O)NNS(=O)(=O)c3ccc(F)cc3)sc2n1 31%
O=C(Cc1cccs1)N1CCCC(c2nc(-c3ccc(S(=O)(=O)N4CCCC4)cc3)no2)C1 (configuration not stated) 7.4%
CC(=O)N1CCN(CCN=CC2=C(O)CC(C)(C)CC2=O)CC1 -18.4%
COC(=O)c1cnn2c(C(F)(F)F)cc(-c3ccco3)nc12 -9%
O=C(CSc1nc2ccccc2[nH]1)c1cccs1 42.5%
O=C(Nc1ccc(Cl)c(Cl)c1)N1CC=C(c2ccccc2)CC1 28.4%
CC(C)N1C(=O)C2C(C(=O)NC3CCCCC3)C3C=CC2(O3)C1C(=O)NC1CCCC1 (configuration not stated) 6.6%
CCSc1ncnc2c(C#N)c3n(c12)CCCCC3 5.8%
O=C(O)/C=C/C(=O)Nc1ccc(F)cc1F 5.3%
CCOc1cccc(C(=O)Nc2cccnc2)c1 -3.6%
Cc1ccc2nc(S(=O)(=O)O)[nH]c2c1 -14.4%
O=C(Cn1cc2c(n1)CCCCC2)NCCN1CCOCC1 -10.3%
COc1ccc(C(CNC(=O)c2cccnc2SC)N2CCOCC2)cc1 (configuration not stated) 11.3%
Oc1ccccc1/C=N/n1c(-c2cccs2)n[nH]c1=S -14.5%
CN(C)/C=C1/C(=O)Nc2ccccc21 -9.6%

inhibition, active:
Clc1ccc(CSc2nnc([C@@H]3CCCN3)o2)cc1 97.9%
O=C(CCc1ccc(S(=O)(=O)N2CCOCC2)cc1)Nc1ccc2ccccc2c1 62.6%
Cc1ccc(-c2noc(CSc3nnnn3-c3ccccc3)n2)cc1 73.4%
CCn1cc(C(=O)NCc2ccc(OC)cc2OC)c(=O)c2ccc(C)nc21 66.3%
CCOC(=O)c1c(NC(=O)CCl)sc(C(=O)N(CC)CC)c1C 56.1%
CN(CCCC(=O)Nc1nccs1)S(=O)(=O)c1ccc(Cl)cc1 51%
